Active and inactive are the calls of the source. Rule as the data show it: active = inhibition above about 30%; inactive = the rest.

This assay in a line: growth suppression of yeast trafficking mutant, preliminary HTS, modulators of trafficking downstream of Golgi apparatus project, 1536-format plate, OD 615 nm (AID 637). The conditions noted are these: yeast transport mutant growth, absorbance 615 nm, 18 h; active compounds read high.
As to `COc1ccccc1N1CCN(c2cc(N3CCCC3)nc(C)n2)CC1`, the inhibition was -2% (inactive).
With `COC(=O)CCn1nnc(-c2ccc(C)cc2)n1`, the inhibition is -2.91% (inactive).
The value for `Cc1cccc(-n2c(SCc3cc(=O)n4ccsc4n3)nc3ccccc32)c1` was 40% (active); that for `COc1ccc(CCN2C(=O)CC(N3CCOCC3)C2=O)cc1` (configuration not stated) was -7.58% (inactive).
Take `CCCCCCC(c1c(C)n(C)n(-c2ccccc2)c1=O)c1c(C)n(C)n(-c2ccccc2)c1=O`: the inhibition is -0.18% (inactive).
For `CCCCSc1nnc([C@H](C)NC(=O)OC(C)(C)C)o1`, the inhibition is 22.6% (inactive).
In the case of `Cc1c(N=C2SCC(=O)N2c2c(C)n(C)n(-c3ccccc3)c2=O)c(=O)n(-c2ccccc2)n1C`, the inhibition is -1.31% (inactive).
The value for `Cc1nc2ccc(C(=O)O)cc2c2c1CC(C)S2` (configuration not stated) was 0.55% (inactive); that for `CC1(C)CC(=O)C(CC(=O)NC(=O)NCc2ccccc2)=C(O)C1` was -10% (inactive); that for `O=C(Nc1ccccc1Cl)c1c(F)c(F)c(F)c(F)c1F` was 7.09% (inactive).
Next, `COC(=O)c1ccc(CSc2nnnn2Cc2ccccc2)cc1`: -2.36% (inactive); `Cc1ccc(F)cc1NC(=O)C1CCCN(c2ncccn2)C1` (configuration not stated): -2.91% (inactive); `O=C(NCc1ccccc1)C1CCCN(S(=O)(=O)c2cccnc2)C1` (configuration not stated): -3.81% (inactive).
With `COc1cc(NS(=O)(=O)c2ccc(N)cc2)nc(OC)n1`, the inhibition was 3.83% (inactive).
Take `Cc1cc(=O)[nH]c(SCc2nc3ncccn3c2Br)n1`: the inhibition was -3.44% (inactive).
Regarding `CC(=O)OCC1=C(C(=O)O)N2C(=O)[C@@H](NC(=O)Cc3cccs3)[C@H]2SC1`, the inhibition was 8.5% (inactive).
As for `CCc1nn(CC(=O)N2CCN(Cc3ccc4c(c3)OCO4)CC2)c(=O)c2cc3occc3n12`, the inhibition is -4.55% (inactive).
`CC(=O)OC[C@H]1O[C@@H](n2ncc(=O)[nH]c2=O)[C@H](OC(C)=O)[C@@H]1OC(C)=O`: the inhibition was 3.17% (inactive).
The value for `Cc1cc(C)cc(-n2nnc(C(=O)NCc3ccc4c(c3)OCO4)c2N)c1` was 0% (inactive); that for `C=CCNc1nc2c(c(=O)n(C)c(=O)n2C)n1CCCCCC` was 5.27% (inactive).
Next, `O=C(CSc1nc2ccccc2[nH]1)c1ccc2c(c1)OCO2`: -5.16% (inactive); `NS(=O)(=O)c1cc2c(cc1Cl)NCNS2(=O)=O`: 1.17% (inactive).

The record behind these values is PubChem BioAssay.
